The record followed here is PubChem BioAssay (NCATS).

Calls of active or inactive are those of the source.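 Rule for the calls: active = compounds whose dose series gives a full or clear partial fitted curve of increased nuclear translocation; inconclusive = weak partial curve or effect only at the top dose; inactive = no dose-dependent translocation response.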
Potency is the fitted concentration of half-maximal effect.

Chain of Glucocorticoid receptor (Homo sapiens) (P04150 whole entry, looked up): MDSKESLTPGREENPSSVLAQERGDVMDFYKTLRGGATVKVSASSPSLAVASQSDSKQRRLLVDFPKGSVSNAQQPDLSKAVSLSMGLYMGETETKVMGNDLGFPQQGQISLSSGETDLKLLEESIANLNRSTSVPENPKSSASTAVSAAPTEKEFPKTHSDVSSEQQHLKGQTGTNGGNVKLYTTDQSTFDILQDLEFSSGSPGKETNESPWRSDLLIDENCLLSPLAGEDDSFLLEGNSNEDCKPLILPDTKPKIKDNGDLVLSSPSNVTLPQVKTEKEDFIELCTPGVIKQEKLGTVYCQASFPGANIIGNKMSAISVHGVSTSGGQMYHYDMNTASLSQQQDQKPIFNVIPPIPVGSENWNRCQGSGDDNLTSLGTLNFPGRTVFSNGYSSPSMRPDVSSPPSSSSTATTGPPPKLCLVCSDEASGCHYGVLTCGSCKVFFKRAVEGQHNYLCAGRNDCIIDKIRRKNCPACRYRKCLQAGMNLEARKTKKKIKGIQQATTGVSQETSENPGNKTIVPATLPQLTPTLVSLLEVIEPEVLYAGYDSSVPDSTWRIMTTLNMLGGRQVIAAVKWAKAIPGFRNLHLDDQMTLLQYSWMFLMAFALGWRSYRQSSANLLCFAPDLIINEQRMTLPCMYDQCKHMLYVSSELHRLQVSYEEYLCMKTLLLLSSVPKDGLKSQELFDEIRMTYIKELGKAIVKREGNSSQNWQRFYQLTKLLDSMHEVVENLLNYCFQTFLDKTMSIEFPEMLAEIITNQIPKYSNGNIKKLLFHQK

This experiment has as its target Glucocorticoid receptor (Homo sapiens) (UniProt P04150). Nature of the experiment: GR-GFP Redistribution (AID 450). The settings on record: U2OS GR-GFP nuclear translocation, laser cytometry, 2 h; series mostly up to 20.6 µM.
For `COc1ccc(C2=Nn3c(nnc3-c3ccccc3)SC2)cc1OC`, the Potency is > 20.6 µM (inactive). As for `CCOC(=O)C1=C(C)N=C2SC(C)C(=O)N2C1c1cccc(F)c1` (stereo unspecified), the Potency is > 20.6 µM (inactive).

Consider `COc1ccc(-n2ncc3c(NCCCn4ccnc4)ncnc32)cc1`, for which the Potency is > 20.6 µM (inactive). Consider `COc1cc(C2Nc3cccc4cccc(c34)N2)cc(OC)c1OC(C)=O`, for which the Potency is > 20.6 µM (inactive).

Turning to `Cc1sccc1C1C(C#N)=C(N)SC(N)=C1C#N`, the Potency is > 20.6 µM (inactive).

`CCN(CC)S(=O)(=O)c1cccc2c(N(C)C)cccc12`: the Potency was > 20.6 µM (inactive). The same measure for `COc1ccc2[nH]cc(C(=O)CN(C)CCc3ccc(OC)c(OC)c3)c2c1`: > 20.6 µM (inactive). On to `CC(=O)c1cc(C#N)c(SCC(=O)C(C)(C)C)nc1C`, for which the Potency is > 20.6 µM (inactive).

With `CCSc1nnc(N(CCC#N)CCC#N)s1`, the Potency was > 20.6 µM (inactive). The same measure for `CCOc1ccc(Cc2nc(N)nc(N)n2)cc1`: > 20.6 µM (inactive); for `Clc1ccc(-c2cn3c(n2)CCC3)cc1`: > 20.6 µM (inactive); for `COC(=O)CSc1nnc2n(-c3ccc(OC)cc3)c(=O)c3c4c(sc3n12)CCCCC4`: > 20.6 µM (inactive).

`Nc1ncnc2nc(SCc3ccccc3)[nH]c12`: the Potency is > 20.6 µM (inactive). `COc1cccc(C2/C(=C(/O)c3cnn(-c4ccccc4)c3C)C(=O)C(=O)N2CCN(C)C)c1` (stereo unspecified): the Potency is > 20.6 µM (inactive).

Take `CC(C)COc1nc2ccccc2nc1C(C#N)C(=O)NC1CCCCC1` (stereo unspecified): the Potency is > 20.6 µM (inactive). The result for `CCN(CC)c1nc(N2CCOCC2)c(C#N)c2c1CN(C)CC2` reads > 20.6 µM (inactive).
